± gives the standard deviation of the averaged measurements.
system: MDAMB468; assay: cell proliferation (confluence) relative to DMSO control; higher = less growth inhibition; details: 5 uM; 6 d
Method: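 Epigenetic chemical probe screen: 15 TNBC cell lines, 500 cells per well in 384-well plates, treated with 5 uM of each of 36 SGC probes for 6 d. Confluency was imaged by IncuCyte ZOOM and normalised to DMSO control wells. Four replicate wells per compound.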

SMILES | cell proliferation [%]
COc1cc(C(=O)N2CC[C@@H](O)[C@@H](N)C2)cc2nc(-c3cc4ccccc4n3CC3CC3)n(C)c12 | 45.6 ± 5
O=C(O)CNC(=O)c1c(O)c2ccccc2n(Cc2ccccc2)c1=O | 77.3 ± 4.1
c1ccc([C@@H]2C[C@H]2NC2CCNCC2)cc1 | 79 ± 12
